According to PubChem BioAssay (NCATS):
Results filed as inconclusive are left out. Activity calls are given as the source filed them. Calls come from the whole dose curve; as a rule, active = well fitted curve in the direction sought with a large enough effect; inconclusive = small, poorly fitted or top-dose-only effect, or another doubt; inactive = no such curve, though single readings can be large; an effect the other way counts as inactive or inconclusive.

Legend:
[1] = qHTS of pediatric cancer cell lines to identify multiple opportunities for drug repurposing: Primary screen for control Hh wild type fibroblast cells (AID 1347106); settings: Hh wild-type fibroblast viability, CellTiter-Glo luminescence, 48 h; series mostly up to 46 µM;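 note: % is set by controls: 0 for no effect and ±100 for the full control effect; a drop in luminescence marks cytotoxicity and a rise apparent proliferation; nearly all actives have a fitted effect of over 55% in size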
Summary of the method: (§1)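 Viability after 48 h compound treatment at 37C, 500-1,000 cells/well, read as ATP luminescence with CellTiter-Glo. Primary screens used 11-point (MIPE, 0.78 nM-46 µM) or 8-point (NPC, 0.59 nM-46 µM) final concentrations; follow-up screens used 11-point dilutions.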

[2] = qHTS of pediatric cancer cell lines to identify multiple opportunities for drug repurposing: Primary screen for Rh30 cells (AID 1347107); settings: Rh30 rhabdomyosarcoma viability, CellTiter-Glo luminescence, 48 h; series mostly up to 46 µM; note: % is set by controls: 0 for no effect and ±100 for the full control effect; nearly all actives have a fitted effect of over 75% in size
Summary of the method: as §1

[3] = qHTS of pediatric cancer cell lines to identify multiple opportunities for drug repurposing: Primary screen for Rh41 cells (AID 1347108); settings: Rh41 rhabdomyosarcoma viability, CellTiter-Glo luminescence, 48 h; series mostly up to 46 µM;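 note: luminescence drop marks cytotoxic hits; nearly all actives have a fitted effect of over 70% in size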
Summary of the method: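 Viability was measured as metabolically active cells after 48 hours of treatment, read by CellTiter-Glo luminescence. Compounds were tested at multiple final concentrations, giving concentration-response curves.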

C#C[C@]1(OC(C)=O)CC[C@H]2[C@@H]3CCC4=C[C@@H](OC(C)=O)CC[C@@H]4[C@H]3CC[C@@]21C
inactive: Potency [1] | Potency [2] | Potency [3]

CCCCN1CCCC1C(=O)Nc1c(C)cc(C)cc1C (stereo unspecified)
inactive: Potency [1] | Potency [2] | Potency [3]

CCOC(=O)OC(C)OC1=C(C(=O)Nc2ccccn2)N(C)S(=O)(=O)c2ccccc21 (stereo unspecified)
inactive: Potency [1] | Potency [2] | Potency [3]

Cc1c(C(N)=O)cc([N+](=O)[O-])cc1[N+](=O)[O-]
inactive: Potency [1] | Potency [2] | Potency [3]

COc1ccc(OC)c(C(O)CNC(=O)CN)c1 (stereo unspecified)
inactive: Potency [1] | Potency [2] | Potency [3]

CCCCCC=CCC=CCCCCCCCC(=O)OCC
inactive: Potency [1] | Potency [2] | Potency [3]

OC[C@@H](O)[C@@H](O[C@@H]1O[C@H](CO)[C@H](O)[C@H](O)[C@H]1O)[C@H](O)[C@@H](O)CO
inactive: Potency [1] | Potency [2] | Potency [3]

C[C@]12CC[C@H]3[C@@H](CCC4=CC(=O)CC[C@@]43C)[C@@H]1CC[C@@H]2C(=O)CO
inactive: Potency [1] | Potency [2] | Potency [3]

O=S1(=O)c2cccc3cccc(c23)N1CCCN1CCN(c2ccc(F)cc2)CC1
inactive: Potency [1] | Potency [2] | Potency [3]

Nc1ccc(/C=C/c2ccc(N)cc2S(=O)(=O)O)c(S(=O)(=O)O)c1
inactive: activity change, negative = cytotoxic [1] -3.6% [at 0.597 µM] | activity change, negative = cytotoxic [2] 24.6% [at 0.597 µM] | activity change, negative = cytotoxic [3] 37.3% [at 0.597 µM]

O=c1[nH]c(=O)n([C@H]2CCCO2)cc1F
inactive: Potency [1] | Potency [2] | Potency [3]

COc1cc(-c2ccc(=O)[nH]n2)ccc1OC(F)F
inactive: Potency [1] | Potency [2] | Potency [3]
